Screening results from PubChem.
Only some compounds are listed: those with a hit (about 3% of all), similar ones and a draw of the others.
PPC-1+TRAIL kill = kills PPC-1 cancer cells in the presence of TRAIL | PPC-1 cells + TRAIL, ATPLite viability luminescence | cell killing (% activity), % at 4 µM or 5 µM | 220,000 compounds, 0.41% hits | AID 1443;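 active means cell killing above 50% in the first pass at 4 µM, then a duplicate retest at 5 µM averaging 50% or more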;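 further: plate controls were cells with TRAIL plus DMSO for no effect and medium-only wells lacking cells for full effect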
SENP6 inh = inhibitors of human SENP6 protease; Q9GZR1; Recombinant SENP6 catalytic domain, aminoluciferin luminescence; inhibition, % at 10 µM; 330,000 compounds, 1.8% hits; AID 2599;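 active means inhibition above about 50% at the single tested dose, limit read from the data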;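 further: plate controls were DMSO wells with enzyme for no effect and DMSO wells lacking enzyme for full effect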
SENP8 block-1 = SENP8 (human) protease inhibition; recombinant SENP8, Nedd8 substrate fluorescence; inhibition, % at 20 µM; 360,000 compounds, 0.64% hits; AID 602440; in the data active means inhibition mostly above about 40%, no sharp cut-off; inactive means mostly below about 27%
Target sequence (Q96LD8 whole entry, looked up): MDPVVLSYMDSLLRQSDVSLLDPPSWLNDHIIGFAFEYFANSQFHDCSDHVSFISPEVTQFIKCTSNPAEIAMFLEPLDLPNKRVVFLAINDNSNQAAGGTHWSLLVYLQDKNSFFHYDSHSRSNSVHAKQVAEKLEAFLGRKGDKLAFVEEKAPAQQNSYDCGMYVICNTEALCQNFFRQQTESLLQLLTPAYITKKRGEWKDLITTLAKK
SENP7 block = SENP7 protease inhibition; Q9BQF6; recombinant SENP7, Z-RLRGG-aminoluciferin luminescence, 40 min; inhibition, % at 5 µM; 330,000 compounds, 1.5% hits;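 active means inhibition above about 50% at the single test dose, limit read from the data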;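 further: plate controls were DMSO with enzyme for no effect and no enzyme buffer wells for full effect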
SENP8 block-2 = SENP8 protease inhibition; Q96LD8; AID 2540; 330,000 compounds, 1.2% hits; inhibition, % at 10 µM; purified SENP8, Z-RLRGG-aminoluciferin cleavage, luminescence; in the data active means inhibition above about 50%
TRAIL sens C8 = caspase-8 TRAIL sensitization | NB7+C8 cells + TRAIL, ATPlite viability luminescence | inhibition (viability loss, TRAIL sensitization), % at 10 µM | 360,000 compounds, 1% hits;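 active means compounds causing at least 50% loss of cell viability in the single-dose screen, relative to plate controls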
* marks the source's active call; other numbers are inactive results; / = no result shown.

SMILES	PPC-1+TRAIL kill	SENP6 inh	SENP8 block-1	SENP7 block	SENP8 block-2	TRAIL sens C8
CC(=O)Nc1nc(C)c(-c2csc(Nc3ccccn3)n2)s1	13.1	87.3*	-305.9	79.3*	74.0*	10.4
O=C(c1ccc(F)cc1)n1ccc(-c2cnc(-c3ccccc3)s2)n1	36.0	54.6*	-457.2	85.0*	31.9	42.6
COc1cc(NS(=O)(=O)c2ccc(C)cc2)c2c(c1N)C(=O)c1ccccc1C2=O	/	/	41.4*	/	/	18.9
COc1ccc(NC(=O)c2cc(-c3ccccc3Cl)no2)cc1	0.5	-2.7	14.3	-0.8	1.0	4.8
Cc1nnc(N/N=C\c2ccc(-c3cccc(C(=O)O)c3)o2)n1N	2.8	52.4*	-360.1	4.7	25.3	2.0
O=C(CS(=O)c1ccc(F)cc1)N1CCOCC1 (centres undefined)	/	4.6	16.3	4.8	4.9	-3.8
Nc1ccc(O)c(-c2nc3ccccc3s2)c1	-2.2	18.4	-34.4	2.0	5.0	10.6
CC(C)OC(=O)N(C)C[C@@H]1OCc2cnnn2CCCC(=O)N([C@@H](C)CO)C[C@H]1C	/	/	22.0	/	/	-0.6
CC(=O)Nc1ccc(NC(=O)CSc2nnc(NC(=O)c3ccccc3F)s2)cc1	/	/	-1.4	/	/	66.3*
Cc1ccc(-c2ccccc2NC(=O)CCl)o1	-0.4	-21.5	-36.0	9.6	-12.1	48.4*
CC/C(=N\N=C(/CC)c1ccccc1N)c1ccccc1N	/	-8.3	4.6	-6.6	-5.7	0.2
Oc1c(Br)cc(Br)cc1C=Nc1cccc2ncccc12	/	71.9*	-8.0	13.8	50.2*	-14.1
COc1ccc2ccccc2c1C1CC(=O)N2CN(Cc3ccco3)CSC2=C1C#N (centres undefined)	1.3	9.8	45.4*	15.5	12.2	-11.5
O=C1c2cccc(NCCNCCO)c2C(=O)c2cccc(NCCNCCO)c21	/	/	44.0*	/	/	64.1*
CCCCCCCCCCCCCCCC[n+]1ccc(/C=N/O)cc1	70.2*	-22.8	22.9	11.8	5.2	18.5
CCOc1cc2c(C#N)c(N3CCOCC3)nc(N)c2c(N)n1	1.8	12.7	-411.4	28.4	3.8	15.1
COc1cccc(/C=N/Nc2nn3cnnc3c3ccccc23)c1	37.3	8.2	-148.6	5.6	5.1	63.8*
O=[N+]([O-])c1cc(S(=O)(=O)N2CCCCCC2)ccc1Cl	56.3*	-11.1	6.8	-0.3	-3.1	-3.9
C[C@H](CO)N1C[C@H](C)[C@H](CN(C)Cc2ccncc2)Oc2cc(-c3ccccc3F)ccc2S1(=O)=O	/	/	3.3	/	/	11.7
CCN1C(=O)/C(=C\N2CCCCCC2)SC1=S	-14.8	7.2	46.3*	2.6	-6.5	14.8
Cc1ccccc1NC(=O)C(=O)Nc1ccccc1C	33.2	29.9	11.3	80.2*	9.5	-6.0
COc1ccccc1C(=O)Nc1ccc2oc(-c3ccc(F)cc3)nc2c1	52.8*	5.9	-245.3	3.2	1.1	13.2
NC1=CC(=O)C(=O)c2ccccc21	/	/	11.1	/	/	91.6*
COc1cc(S(=O)(=O)Nc2ccc(C)cc2)ccc1N=Cc1c(C)[nH]n(-c2ccccc2)c1=O	16.8	4.0	45.9*	6.3	-7.2	7.0
CC1(C(=O)Nc2ccc3c(c2)OCCO3)CSCC(=O)N1CCc1ccccc1F (centres undefined)	/	/	8.1	/	/	-11.8
SMILES	PPC-1+TRAIL kill	SENP6 inh	SENP8 block-1	SENP7 block	SENP8 block-2	TRAIL sens C8
CC1(c2ccc3ccccc3c2)NC(=O)N(CC(=O)N2CCN(c3ccccc3O)CC2)C1=O (centres undefined)	/	-0.5	3.2	-6.4	1.1	0.9
Cc1ccccc1C(=O)N1CCCC(N2CCN(Cc3ccc4c(c3)OCO4)CC2)C1 (centres undefined)	/	-2.8	-6.6	-7.4	-6.8	-2.6
COc1ccc(C(C)=O)cc1COC(=O)CSCC(=O)Nc1ccc(C)cc1	/	0.4	5.3	-1.5	4.2	10.5
C/C(=N\NC(=O)c1ccn(C)n1)c1cccc(NC(=O)c2ccc(C)s2)c1	46.4	-6.8	2.8	3.7	-3.7	58.3*
CC1(C2CC2)NC(=O)N(CC(=O)N2CCN(c3ccccc3)CC2)C1=O (centres undefined)	/	-11.0	10.4	1.0	4.7	0.1
CCc1cc2c(CN3CCN(CCO)CC3)cc(=O)oc2cc1O	52.0*	-10.8	-251.9	5.7	-4.4	-18.1
